# Measured values reported in ChEMBL document CHEMBL4888484, “Replenishing the malaria drug discovery pipeline: Screening and hit evaluation of the MMV Hit Generation Library 1 (HGL1) against asexual blood stage Plasmodium falciparum ,using a nano luciferase reporter read-out” (2022).
# Screen size: about 150,000 compounds; about 540 (0.36%) showed an effect of 50% or more. This is one part of a sample in which strong results are shown more often than they occur.
# Test system: Plasmodium falciparum
# Experiment: Primary screen in NF54 nanoGlo assay, in single point, at 2uM, 72h; a lower Z score goes with more inhibition
# Assay type: functional, Erythrocyte
# Settings: timepoint 72 hour
SMILES,% Inhibition,Z score
CC(C)(C)OC(=O)N1CC2CC1CCC2=O (centres undefined),-3%,0.51
Cc1cc(C(=O)N(CC2CCC2)CC(F)(F)F)[nH]n1,-10%,1.63
Cc1cc(C(=O)NC2(c3ncccn3)CCOCC2)c(C)s1,-4%,0.7
CCn1cnc2c(-c3ccccc3)cn(CC(=O)NCc3ccco3)c2c1=O,-9%,1.31
O=C(CCCn1cccn1)NS(=O)(=O)c1ccc2ccccc2c1,-7%,0.99
Cc1cc(C(=O)NCCOc2ccccc2)c(C)s1,-17%,2.3
O=C(c1cnc2ccsc2c1)N1CC2(CCCCC2)C1,-15%,2.61
COc1ccc(C)c2sc(N(CCCN(C)C)C(=O)c3ccnn3C)nc12,-7%,1.27
COc1ccc(-n2ncc3c(N)c4c(nc32)CCCC4=O)cc1,56%,-1.02
CNC(=O)CCCC(=O)Nc1ccc(Br)cc1O,-9%,0.88
CC1CCN(Cc2ccc(-c3ncnn3C(C)(C)C)o2)CC1,-6%,1.14
Cc1c(F)cccc1C(=O)N(C)Cc1cc(C2CC2)on1,1%,-0.14
COc1ccc(CC(=O)N[C@H]2CCOC2)cc1OC,-1%,0.14
CN(C)C(=NCCC1CCCC1)N(C)C,-7%,0.94
O=c1c2cc(F)ccc2c(Br)cn1CC1(CO)COC1,20%,-2.48
COc1ncnc2c1CN(C(=O)NCC1(Cc3ccccc3)CCC1)CC2,29%,1.68
CC(=O)N[C@H]1C[C@@H](c2cc(NCCCc3cccnc3)nc(C)n2)C1,-15%,2.91
O=c1c2cnc(N3CCc4ccccc4C3)nc2ccn1-c1ccc(Cl)c(Cl)c1,-8%,1.01
CC(NC(=O)NC(C)c1ccc(-c2cccnc2)cc1)c1ccncc1 (centres undefined),7%,-1.01
Cc1cc(C)cc(NC(=O)C23CCC(C)(C(=O)C2=O)C3(C)C)c1 (centres undefined),9%,-1.39
CC(C)(C)OC(=O)NC1CCCC1Nc1cnn(-c2ccccn2)c1 (centres undefined),-13%,1.28

SMILES,% Inhibition,Z score
Fc1ccc(-c2nc3c(cnn3C3CCCC3)[nH]2)cc1,-6%,0.81
Cc1nn(C2CCCC2)c2nc(-c3cc(CN(C)C)cs3)[nH]c12,69%,-9.28
Cc1ccn(C2CCN(C(=O)C(C)(C)c3c[nH]cn3)CC2)n1,-6%,1.19
Cn1cccc1CCC(=O)NCCc1noc(C2CC2)n1,-5%,0.69
COC(=O)[C@@H]1C[C@@H](O)CN1Cc1ccncc1Cl,-4%,0.5
Cc1ccncc1C(=O)N1CCC(CCn2c(C)cnc2C2CC2)CC1,-3%,0.37
C[C@H]1COCCN1C(=O)CCc1ccco1,-2%,0.25
C[C@H]1C(=O)N(C)C[C@@H](COc2ccccc2)N1C(=O)C1CCOCC1,-7%,0.87
Cc1cc2ncc(-c3nc([C@H]4CCOC(C)(C)C4)no3)c(C)n2n1,-5%,0.67
Cc1ccc(NC(=O)c2cccc(F)c2)c(-c2nc3ccccc3nc2O)c1,-15%,1.64
O=C(N[C@@H](CN1CCCC1)c1ccccc1)N1CCC(c2ccn[nH]2)CC1,50%,-8.21
COc1cccc(-c2nsc(C(=O)NCc3cccs3)c2N)c1,18%,-2.8
COc1cccc(-c2nc(C)c(C(=O)Nc3cccc4[nH]ccc34)s2)c1,-1%,0.1
CN(C[C@@H]1CCCN2CCCC[C@H]12)C(=O)Cc1c[nH]c2ccccc12,-1%,0.06
COc1ccc(CCNC(=O)c2cnn3c4c(cnc23)C[C@@H](C)CC4)cc1OC,61%,-4.54
CN(C)Cc1ccc(O)c(CCc2ccccc2)n1,64%,-4.36
Nc1ccnc2c(-c3ccncc3)cccc12,-2%,0.26
Cc1cccc(N2CCO[C@@H](CF)C2)n1,5%,-0.46
O=C(c1cccc(C#Cc2ccccc2)c1)N1CCN(C(c2ccccc2)c2ccccc2)CC1,-8%,1.42
CN1CCN(Cc2cc3cc4c(cc3nc2-c2ccc(Cl)cc2)OCO4)CC1=O,53%,-6.77
O=C1CCCCN1CCC(=O)N1CCc2onc(-c3cccc4ccccc34)c2C1,-1%,0.1

SMILES,% Inhibition,Z score
Cc1nn(C)cc1CN(Cc1ccncc1)C1CCCCC1,8%,-1.12
CCN(CC)C[C@H](O)COc1ccc(Cl)cc1Cl,9%,-1.14
CC(C)c1cc(=O)[nH]c(-n2nc(C3CC3)cc2NC(=O)COc2ccc3ccccc3c2)n1,54%,-12.73
CC(C)(C)n1nc2nc(N3CCCC3)nc(-c3ccc(F)c(Cl)c3)c2c1N,-2%,0.26
CCn1cc(-c2n[nH]cc2C(=O)N2CCN(CC(C)C)C(=O)C2)cn1,3%,-0.32
Cc1cccc(Cl)c1NC(=O)N1CCS(=O)(=O)[C@@H](C)C1,-5%,0.54
Cc1cc(C)c(C(=O)NCC#C[C@@H]2CCCCO2)c(C)n1,-23%,2.49
O=C(c1cccs1)N(Cc1ccccn1)c1nc2ccccc2s1,4%,-0.46
O=C(Nc1cccc(S(=O)(=O)NC2=NCCC2)c1)c1cc(Cl)c2c(c1)OCCCO2,-11%,1.51
COc1cc2c(cc1OC)C(=O)N(Cc1ccccc1)C(=O)C2=O,-13%,1.31
Cc1ccsc1CN(Cc1ccccc1)C(=O)CN(C(=O)C1CCCC1)C1CCCCC1,-2%,0.35
CC(=O)Nc1ccc(-c2cc(-c3ccccc3)nc(-c3ccccc3)n2)cc1,-14%,2.76
CCN(CCN(C)C)C(=O)c1cccc(-c2ncccc2C)c1,-6%,0.81
Cc1noc(C)c1N(C)C(=O)Nc1cccnc1,-2%,0.36
COc1ccc2nc(O)c(C(=O)Nc3ccc4c(c3F)CCNC4)cc2c1,99%,-18.01
Cc1ccc2c(c1)c(-c1ccccc1)c(-c1ccccc1)n2C[C@@H](O)CNCCCO,1%,-0.17
Fc1ccc(Cc2nnc3n2CCCC3)cc1,3%,-0.52
O=C(Nc1cc(F)cc(F)c1)N1CC[C@H](Cc2ccncc2)C1,-5%,0.93
CCc1cccc(NC(=O)N2CCN(C3=CC4=NC[C@H](C)N4C=N3)CC2)c1,58%,-5.02
Cc1nccc(NC(=O)N2C3CCC2CC(CCF)C3)n1 (centres undefined),-5%,0.79
O=C(c1ccncc1F)N1CCCC[C@@H]1CCc1ccccn1,-23%,2.29

SMILES,% Inhibition,Z score
COc1ccc(-c2nn(-c3ccccc3F)cc2CN2CCOCC2)cc1,-19%,3.28
CCc1nc2cc(N3CCC(C(=O)NCc4cc(F)cc(F)c4)CC3)cnc2nc1CC,-5%,0.82
O=C(NCc1cccnc1)c1coc(CN(Cc2ccccc2)Cc2ccccc2C(F)(F)F)n1,0%,0.02
O=C(Cn1cnc(-c2nc(-c3ccccc3)cs2)c1)Nc1ccc(F)cc1,-8%,0.99
COCCN1C[C@@H](c2nc(C3CCOCC3)n[nH]2)CCC1=O,-5%,0.81
Cc1n[nH]c2c1CN(Cc1[nH]cc(C)c(=O)c1C)CC2,-8%,1
Cc1cccc2c1OCC[C@H]2NC(=O)Cn1cnc2c1CCNC21CCOCC1,-5%,0.76
COc1cccc(CN2C(=O)N[C@@](C)(C3CCN(C(=O)c4cccnc4OC)CC3)C2=O)c1OC,8%,-1.05
COc1cccc(C(=O)N2C[C@@H]3CC[C@H]2CN(Cc2c(C)noc2C)C3)c1,4%,-0.53
Cc1ccc(C(=O)Nc2cccc(N3CCCCCC3)c2)c(=O)[nH]1,-12%,1.57
O=C(Nc1onc2c1CCC2)c1ccc2ncsc2c1,0%,0.01
O=C(c1nnn(-c2ccccc2Cl)c1-c1cccnc1)N1CCN(c2ccccc2)CC1,-8%,0.9
Cc1ccc(C)c(N/C(=N\OCc2ccc(Cl)cc2)c2nonc2N)c1,-1%,0.28
O=C(NCCCc1ccccc1)c1ccc(CN2C(=O)CCn3nccc32)cc1,58%,-2.28
CS(=O)(=O)N1C[C@H]2CC[C@@H](C1)N(CC(=O)N1CCc3ccccc31)C2,-9%,1.92
N#Cc1nc2c(C#N)c(N)n(CCc3ccccc3)c2nc1C#N,88%,-11.87
O=C(Nc1cc(-c2onc3c2CCCC3)cc(C(F)(F)F)c1)c1cncc(Br)c1,96%,-8.79
Cc1cc(N2CCOC[C@@H](O)C2)nc(Nc2cccc(O)c2)n1,-4%,0.39
O=C(NCCN1CCCC1)c1ccc2nc(-c3ccc(Cl)cc3)cn2c1,75%,-6.47
